# Sampled rows, rich in hits. Any-hit rate of the full collection: about 3.1%.
# eLon inh: inhibits E. coli Lon protease; inhibition, % at 7.94 µM; AID 602123; purified E. coli Lon protease, fluorescence polarization; 360,000 compounds, 0.42% hits; in the data active means inhibition above about 13%, passing the limit was not always enough
# Rin1-Abl PPI inh: inhibitors of human Rin1-Abl protein interaction. P00519+Q13671. TR-FRET Rin1/Abl binding, biochemical. inhibition, % at 7.35 µM. 360,000 compounds, 0.4% hits. AID 588664; in the data active means inhibition above about 5%, passing the limit was not always enough
# PAFAH1B3 inh: PAFAH1B3 (human) inhibition; Q15102; recombinant PAFAH1B3, FP-rhodamine probe, fluorescence polarization; inhibition, % at 3.39 µM; 340,000 compounds, 0.28% hits; AID 492972;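 active means inhibition above the screen-wide average of all tested compounds plus 3 SD, cut at about 25% in these data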
# Target sequence (Q15102 whole entry, looked up): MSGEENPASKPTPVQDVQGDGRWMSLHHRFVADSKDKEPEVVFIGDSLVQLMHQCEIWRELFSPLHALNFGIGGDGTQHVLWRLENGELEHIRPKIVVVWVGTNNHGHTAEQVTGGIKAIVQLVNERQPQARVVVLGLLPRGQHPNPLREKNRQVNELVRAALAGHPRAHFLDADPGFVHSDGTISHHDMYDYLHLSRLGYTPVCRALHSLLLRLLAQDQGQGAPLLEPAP
# PAFAH1B2 FP inh: PAFAH1B2 (human) inhibition | P68402 | recombinant PAFAH1B2, FP-rhodamine activity probe, fluorescence polarization | inhibition, % at 3.39 µM | 340,000 compounds, 1.2% hits | AID 492953;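 active means inhibition above the mean of all tested compounds plus 3 SD, cut at about 24% in these data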
# Target sequence (P68402 whole entry, looked up): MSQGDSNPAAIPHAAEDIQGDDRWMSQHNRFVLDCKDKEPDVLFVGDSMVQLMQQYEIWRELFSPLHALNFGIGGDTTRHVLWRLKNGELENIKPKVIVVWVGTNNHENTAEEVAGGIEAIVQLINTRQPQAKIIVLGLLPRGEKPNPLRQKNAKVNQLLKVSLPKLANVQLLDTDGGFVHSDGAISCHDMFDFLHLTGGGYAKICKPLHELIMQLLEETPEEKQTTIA
# PAFAH2 FP inh: PAFAH2 (human) inhibition; recombinant PAFAH2, FP-rhodamine activity probe, fluorescence polarization; Q99487; 340,000 compounds, 0.99% hits; inhibition, % at 3.39 µM;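 active means inhibition above the mean over all tested compounds plus 3 SD, cut at about 30% in these data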;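 further: inhibitors block probe labeling of enzyme so polarization drops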
# pPAFAH inh: inhibitors of human plasma PAF acetylhydrolase (pPAFAH) | Q13093 | recombinant pPAFAH, FP-rhodamine probe fluorescence polarization | inhibition, % at 3.39 µM | 330,000 compounds, 1.5% hits;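 active means inhibition above the mean inhibition across the screen plus 3 SD, cut at about 25% in these data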;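 further: inhibitors block binding of the rhodamine activity-based probe so polarization drops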
# PAFAH2 confirm: confirmation of human PAFAH2 inhibitors | shares compounds with PAFAH2 FP inh | recombinant PAFAH2, FP-rhodamine activity probe, fluorescence polarization | inhibition, % at 3.39 µM | 2,300 compounds, 65% hits | AID 493030;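 active means mean inhibition over three repeats above a set limit taken from the earlier primary screen, cut at about 30% in these data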;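 further: inhibitor blocks binding of rhodamine activity probe so polarization falls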
# Numbers stand for hits; - = inactive; . = no result given; ! = repeats disagree.
SMILES,eLon inh,Rin1-Abl PPI inh,PAFAH1B3 inh,PAFAH1B2 FP inh,PAFAH2 FP inh,pPAFAH inh,PAFAH2 confirm
Cc1c(C)c2c(OCC(=O)Nc3cccnc3)cc3c(c2oc1=O)CCC(C)(C)O3,-,-,-,-,33.3,-,-
COc1cc(C(=O)OCC(=O)c2c[nH]c3ccccc23)ccc1OCC(=O)N1CCOCC1,-,-,-,-,34,-,-
C=C(C)CN(CC)c1nc(N)c2c(N)nc3c(c2c1C#N)CC(=O)N3C12CC3CC(CC(C3)C1)C2,-,-,-,-,-,-,.
CC(=O)Nc1ccc(C(=O)OCC(=O)NC(=O)NC2CCCCC2)cc1,-,-,-,-,53,-,39
c1ccc2c(C(c3nnnn3-c3ccc4c(c3)OCCO4)N3CCCCC3)ccnc2c1 (configuration not stated),-,.,.,.,.,.,.
COc1cccc(S(=O)(=O)N(C)C[C@@H]2OCc3cnnn3CCCC(=O)N([C@H](C)CO)C[C@@H]2C)c1,-,-,.,.,.,.,.
Cc1c(Cl)cnc(NC(=O)COC(=O)C2CC2)c1Cl,-,-,-,-,44,-,-
CCOC(=O)C1=C[C@@H](c2ccccc2)N(S(=O)(=O)c2ccc(C)cc2)[C@H]1c1ccc(F)cc1,-,-,.,.,.,.,.
CCNc1ccc(C(=O)OCC(=O)NCc2ccccc2Cl)cc1[N+](=O)[O-],-,-,-,-,47,-,56
N#Cc1cnc(SCC(=O)NNC(=O)COc2cccc3ccccc23)nc1N,-,-,-,-,-,-,.
CC(C)Oc1ccc(C(=O)OCC(=O)NC(=O)NC2CCCC2)cc1,-,-,-,-,41,-,34
O=C(COC(=O)c1cccnc1Cl)Nc1cc(S(=O)(=O)N2CCCCCC2)ccc1Cl,-,-,-,-,31.5,.,-
CC(=O)Oc1ccccc1Cn1c(C)c(C(=O)NCc2ccc(Cl)c(Cl)c2)sc1=O,-,-,.,.,.,.,.
O=C(OCc1nnc(-c2ccccc2)o1)c1ccc2c(c1)OCCO2,-,-,-,-,75,-,60
Cc1ccc(S(=O)(=O)NNC(=O)CCCCC(=O)NNS(=O)(=O)c2ccc(C)cc2)cc1,-,-,-,-,-,-,.
CC1C(c2ccccc2)OCCN1C(=S)NC(=O)c1ccccc1 (configuration not stated),-,-,.,.,.,.,.
CC(Oc1ccccc1)C(=O)OCC(=O)NC(=O)NC1CCCCC1 (configuration not stated),-,-,-,-,-,-,.
COc1ccc(C(=O)OCC(=O)c2ccccc2)cc1S(=O)(=O)N1CCOCC1,-,-,-,-,52,-,40
Cc1ccc(C(=O)n2nc(-n3cccc3)c3c(C)cc(C)nc32)cc1,-,-,-,-,49,.,51
CCC(=O)c1cn(CC(=O)Nc2cc(C)ccc2C)c2ccccc12,-,-,-,-,-,-,.
O=C(CNC(=O)c1ccccc1)N/N=C/C=C/c1ccccc1,-,-,-,-,-,-,.
N/C(Cc1ccc(Cl)cc1Cl)=N\OC(=O)c1cccs1,-,-,-,-,88,-,84
Cc1nc2ccccc2nc1N/N=C/c1ccc(O)cc1,-,-,-,-,-,-,.
COc1ccc(CNc2ncnc3c2[nH]c2ccccc23)cc1,-,-,.,.,.,-,.
CCCc1cc(=O)[nH]c(SCC(=O)Nc2ccc([N+](=O)[O-])cc2C#N)n1,-,-,-,-,-,-,.
SMILES,eLon inh,Rin1-Abl PPI inh,PAFAH1B3 inh,PAFAH1B2 FP inh,PAFAH2 FP inh,pPAFAH inh,PAFAH2 confirm
CC1CCC(C(C)C)C(OC(=O)COC(=O)c2ccc(N)cc2)C1 (configuration not stated),-,-,-,-,53,-,34
O=C(ON=C1CCN(c2ccc([N+](=O)[O-])cc2)CC1)c1ccccc1,-,-,-,-,90,-,86
COC(=O)c1ccc(CNC(=O)COC(=O)/C=C/c2cc(OC)c(OC)c(OC)c2)cc1,-,-,-,-,-,-,.
CCOc1ncccc1C(=O)OCC(=O)Nc1cc(S(=O)(=O)N2CCOCC2)ccc1Cl,-,-,-,-,44.0,-,38.5
O=C(COC(=O)c1ccco1)NCCc1ccc(Cl)cc1,-,-,-,-,49,-,31
CCNc1ccc(C(=O)OCC(=O)Nc2cc(C)on2)cc1[N+](=O)[O-],-,-,-,-,31,-,31
O=C1OC(c2ccccc2)Sc2ccccc21 (configuration not stated),-,-,-,-,81,.,85
COc1ccc(C(=O)OCC(=O)c2c[nH]c3ccccc23)cc1OC,-,-,-,-,47,-,44
CCN(c1ccc(NC(=O)COC(=O)c2cccs2)cc1)C(C)C,-,-,-,-,30.1,-,-
COc1cccc(C(=O)O/N=C(\N)CS(=O)(=O)c2ccccc2)c1,-,-,-,-,64.4,-,45.2
COc1cccc(/C=C/C(=O)OCC(=O)Nc2cccc(S(=O)(=O)N(C)C)c2)c1,-,-,-,-,68.9,-,60.2
O=C(COC(=O)C12CC3CC(CC(C3)C1)C2)NC12CC3CC(CC(C3)C1)C2,-,-,-,-,90,-,86
O=C(COc1ccc(Cl)cc1)NCCCNC(=O)c1ccncc1,-,-,-,-,-,-,.
CCOC(=O)c1cc(-c2ccccc2)sc1NC(=O)c1ccc(OC)cc1,.,.,.,.,.,-,.
C=CCSC1=N/C(=C\c2sccc2C)C(=O)S1,-,-,-,-,-,-,.
CCC(C)NS(=O)(=O)c1ccc(NC(=O)CCC2CCCCC2)cc1 (configuration not stated),-,-,-,-,-,-,.
COc1ccc(C(=O)OCC(=O)NC23CC4CC(CC(C4)C2)C3)c(O)c1,-,-,.,.,.,.,.
Cc1cccn2c(=O)nc(SCC(=O)Nc3ccc4c(c3)OCO4)nc12,-,-,-,-,-,-,.
O=C(COC(=O)c1ccco1)NCc1ccc(Cl)cc1Cl,-,-,-,-,69,-,51
CCCNc1c(NS(=O)(=O)c2c(F)c(F)c(F)c(F)c2F)c(=O)oc2ccccc12,-,-,-,-,-,-,.
CSc1ccc(/C=C/C(=O)OCC(=O)NC2CC2)cc1,-,-,-,-,57,-,48
CC(=O)NCCNc1nc2cc(-c3cccc(C(F)(F)F)c3)sc2c(=O)n1C,-,-,.,.,.,.,.
Cc1cccc(N2NC(=O)/C(=C/c3ccc(-c4ccc(Cl)c(C(=O)O)c4)o3)C2=O)c1,-,-,-,-,32,.,-

# Screening data from PubChem.
